# A selection: hits, their analogues and other compounds. The true share with any hit is near 1.2%.
# Avidin fluor – compound fluoresces at 488/530 nm on avidin beads | compound fluorescence 488/530 nm, flow cytometry; stronger effect = higher value | fluorescence (KMESF) at 10 µM | actives 0.38% (n = 220,000); in the data active = fluorescence above about 47
# RGS7-Gao – human RGS7-Galphao interaction regulation. P09471. Multiplexed bead flow cytometry, RGS7-Galphao binding; actives lie on both sides. binding response (% of control), % at 10 µM. actives 0.35% (n = 220,000). AID 1439; in the data active = binding response below about 49% or above about 150%; inconclusive = no clear call, values can overlap the other calls; inactive = in between;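 note: fluorescent Galphao held in activated GDP-AlF4 state binding bead-coupled RGS7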
# Target sequence (P09471 whole entry, looked up): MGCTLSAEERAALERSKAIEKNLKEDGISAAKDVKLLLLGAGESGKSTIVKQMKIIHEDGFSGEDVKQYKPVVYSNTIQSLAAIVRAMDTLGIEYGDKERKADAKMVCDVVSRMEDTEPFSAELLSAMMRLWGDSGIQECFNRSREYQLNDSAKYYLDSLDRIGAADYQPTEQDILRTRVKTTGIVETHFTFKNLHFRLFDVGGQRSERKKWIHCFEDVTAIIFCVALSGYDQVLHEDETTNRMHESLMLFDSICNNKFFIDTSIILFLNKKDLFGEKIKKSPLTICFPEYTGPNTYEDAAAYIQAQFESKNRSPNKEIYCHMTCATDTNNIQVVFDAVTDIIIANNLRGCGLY
# RGS16-Gao HTS – regulators of human RGS16-Galphao interaction. O15492+P09471. bead-based flow cytometry RGS16-Galphao binding, fluorescence; actives lie on both sides. binding response (% of control), % at 10 µM. actives 0.38% (n = 220,000). AID 1441;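 note: Galphao activated by GDP with aluminum fluoride before binding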
# Target sequence (O15492 whole entry, looked up): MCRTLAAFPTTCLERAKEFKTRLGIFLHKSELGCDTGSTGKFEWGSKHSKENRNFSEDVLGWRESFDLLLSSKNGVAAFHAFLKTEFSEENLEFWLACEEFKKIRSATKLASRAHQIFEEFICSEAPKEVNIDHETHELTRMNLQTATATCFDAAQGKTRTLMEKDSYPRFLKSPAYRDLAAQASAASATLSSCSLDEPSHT
# Target sequence (P09471 whole entry, looked up): as the sequence (P09471 whole entry, looked up) above
# GSH fluor – compound fluoresces at 488/530 nm on GSH beads. fluorescence (KMESF) at 10 µM. actives 0.25% (n = 190,000). GSH beads flow cytometry, compound fluorescence 488/530 nm; stronger effect = higher value; in the data active = fluorescence above about 89;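 note: glutathione beads carrying GST-tagged Bcl family fusion proteins plus one bare bead set; values are compound well signal with DMSO vehicle wells as background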
# RGS4-Gao reg – modulates binding of RGS4 to human Galphao. Multiplexed bead flow cytometry; actives lie on both sides. binding response (% of control), % at 10 µM. actives 0.33% (n = 220,000). AID 1415; in the data active = binding response below about 49% or above about 150%; inactive = in between;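 note: fluorescent Galphao activated with aluminum fluoride binding bead-coupled RGS4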
# RGS8-Gao – human RGS8-Galphao interaction regulation; P09471; multiplexed bead flow cytometry, RGS8-Galphao binding; actives lie on both sides; response (percent of control binding), % at 10 µM; actives 0.34% (n = 220,000); AID 1423; in the data active = response below about 60% or above about 140%; inactive = in between;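 note: Galphao activated as the GDP aluminium fluoride complex binding bead-coupled RGS8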
# RGS4-Gao HTS – modulates binding between human RGS4 and Galphao | RGS4–Galpha-o binding response, % at 10 µM | shares compounds with RGS16-Gao HTS | multiplexed bead flow cytometry, RGS–Galpha-o binding | actives 99% (n = 1,600);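 note: fluorescently labeled Galpha-o bound to GDP with aluminium fluoride binding biotinylated RGS beads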
# Avidin counter – counter-screen: compounds disrupting biotin binding to avidin beads. inhibition, % at 10 µM. shares compounds with RGS16-Gao HTS. streptavidin beads, fluorescein-biotin binding, flow cytometry. 1,700 tested, under 10 active;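 active = inhibition above 50%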;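 note: median green fluorescence of gated singlet beads compared with DMSO control wells; 0% = DMSO wells and 100% = complete loss of bead fluorescence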
# RGS8-Gao confirm – RGS8-Galphao interaction regulation, single point confirmation | shares compounds with RGS16-Gao HTS | bead-based flow cytometry RGS8-Galphao binding, fluorescence; actives lie on both sides | binding response (% of control), % at 10 µM | actives 3% (n = 1,700); in the data active = binding response below about 72% or above about 130%; inactive = in between;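 note: Galphao activated as GDP AlF4 complex before binding bead RGS8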
# RGS7-Gao single – RGS7-Galphao interaction regulation, single point confirmation; shares compounds with RGS16-Gao HTS; bead-based flow cytometry RGS7-Galphao binding; actives lie on both sides; response (percent of control binding), % at 10 µM; actives 7.8% (n = 1,700); in the data active = response below about 75% or above about 130%; inactive = in between;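 note: fluorescent Galphao activated with GDP and aluminum fluoride binding bead-coupled RGS7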
# RGS16-Gao single – RGS16-Galphao interaction regulation, single point confirmation. bead-based flow cytometry, RGS16-Galphao binding; actives lie on both sides. AID 1838. shares compounds with RGS16-Gao HTS. response (% of control binding), % at 10 µM. actives 4% (n = 1,700); in the data active = response below about 74% or above about 130%; inactive = in between;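 note: Galphao activated as the GDP aluminium fluoride complex binding bead-coupled RGS16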
# RGS4-Gao confirm – RGS4-Galphao interaction regulation, single point confirmation | RGS4-Galphao binding, multiplexed bead flow cytometry; actives lie on both sides | binding response (% of control), % at 10 µM | AID 1840 | shares compounds with RGS16-Gao HTS | actives 4% (n = 1,700); in the data active = binding response below about 74% or above about 130%; inactive = in between
# RGS19-Gao single – confirmation of regulators of human RGS19-Galphao interaction; response (percent of control binding), % at 10 µM; bead-based flow cytometry RGS19-Galphao binding; actives lie on both sides; actives 5% (n = 1,700); shares compounds with RGS16-Gao HTS; in the data active = response below about 50% or above about 160%; inactive = in between;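 note: 100% = no compound control and 0% = blank background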
# Starred values were filed as active, the others as inactive; i = inactive; ? = inconclusive; / = no result given; [ ] = another dose, or the depositor's remark. Unless noted, the rule behind the calls is not given here.
SMILES,Avidin fluor,RGS7-Gao,RGS16-Gao HTS,GSH fluor,RGS4-Gao reg,RGS8-Gao,RGS4-Gao HTS,Avidin counter,RGS8-Gao confirm,RGS7-Gao single,RGS16-Gao single,RGS4-Gao confirm,RGS19-Gao single
Cc1cc2cc(C)c3nnc(SCC(=O)N4CCCc5ccccc54)n3c2cc1C,12,87,87,31,86,85,/,/,/,/,/,/,/
Cc1cc2cc(CCNC(=O)c3ccc(C)c([N+](=O)[O-])c3)c(=O)[nH]c2cc1C,-3,7.7*,6,10,3.7*,16*,/,0,101,103,102,102,96
CCOc1ccccc1N1CC(C(=O)Nc2ccc3c(c2)OCCO3)CC1=O (stereo not drawn),10,?,101,12,99,101,/,/,/,/,/,/,/
COc1cc(C)c(Br)cc1S(=O)(=O)NCc1ccncc1,11,101,100,12,102,100,/,/,/,/,/,/,/
Cc1cc(OCC(=O)Nc2ccc(Br)cc2)cc2c1C(=O)CC(C)(C)O2,5,?,100,/,102,99,/,/,/,/,/,/,/
Cc1nc2c(cc1C#N)C(=O)c1ccccc1-2,1,85,18*,6,86,74,86*,-1,98,99,99,99,97
O=C(CSc1nnc2scc(-c3ccccc3)n12)Nc1nsc(-c2ccccc2)n1,47,108,116,17,99,108,/,/,/,/,/,/,/
CCN(C(=O)c1cc2cccc(OC)c2oc1=O)C1CCCCC1,112*,188*[activator],223*[activator],18,187*[activator],85,/,3,99,101,96,99,100
CC(C)=NOc1nc(N(C)C)nc(N(C)C)n1,11,108,208*[activator],10,108,130,108*,-2,108,102,111,104,101
O=C(c1ccc(F)cc1)N1CCCC(C(=O)N2CCN(c3ccccc3)CC2)C1 (stereo not drawn),8,?,108,/,105,102,/,/,/,/,/,/,/
Cc1cc(C)n(-c2nc3ccccc3c(=O)n2OCC(=O)Nc2c(C)cccc2C)n1,6,134,i,33,149,174*[activator],149*,4,127*[activator],276*[activator],210*[activator],210*[activator],246*[activator]
Cc1cccc(N2C(=O)CS/C2=N\NC(=O)c2ccc(Br)cc2)c1C,20,106,112,13,103,106,/,/,/,/,/,/,/
CC1CCN(C(=O)c2ccc(N3C(=O)C4CCC(C)CC4C3=O)cc2)CC1 (stereo not drawn),1,?,45,/,32*,67,/,0,101,106,102,102,96
Cc1ccc(CSCCC(=O)NCCc2ccc(Cl)cc2)cc1,121*,212*[activator],212,17,188*[activator],112,/,2,95,95,95,97,87
O=C(O)/C=C/c1ccccc1Oc1ccccc1,88*,154*[activator],184,30,162*[activator],138,/,0,98,96,98,96,97
N#C/C(=C/c1ccc(N2CCCCC2)o1)C(=O)Nc1ccc2ccccc2c1,111*,192*[activator],164,82,177*[activator],91,/,2,103,175*[activator],138*[activator],148*[activator],220*[activator]
CCN1CCN(CCNC(=O)c2ccc(CS(=O)(=O)c3ccccc3C)o2)CC1,17,120,176,18,113,131,/,/,/,/,/,/,/
Cc1ccc(-n2c(C)c([N+](=O)[O-])c3ccc(O)c(CN(C)C)c32)cc1,8,105,105,12,104,103,/,/,/,/,/,/,/
COc1ccc(C2C(C#N)=C(N)Oc3c2sc2nc(C)cc(C)c32)cc1 (stereo not drawn),89*,117,187*[activator],6,121,103,121*,-1,101,101,100,102,104
CCOC(=O)C1=C(O)CSC1=Nc1ccc(C)cc1,10,101,95,27,99,99,/,/,/,/,/,/,/
CC1(C)C(C=C(Cl)Cl)C1C(=O)N1CCN(Cc2ccccc2)CC1 (stereo not drawn),9,?,101,17,104,101,/,/,/,/,/,/,/
COc1ccc(NC(=O)CC(C)=O)c(OC)c1,9,?,99,/,101,102,/,/,/,/,/,/,/
COc1cccc(/C=N/NC(=O)c2ccc(=O)n(C)c2)c1OC,12,105,101,11,102,103,/,/,/,/,/,/,/
COC(=O)c1cc(C(=O)c2cc(Cl)ccc2O)coc1=N,6,112,102,20,105,102,/,/,/,/,/,/,/
O=C(O)c1ccc(/C=N/N2CCN(Cc3ccc(Cl)cc3)CC2)cc1,14,125,262,12,117,148*[activator],117*,-2,98,83,93,91,83
C=CCc1cccc(/C=N/NC(=O)c2ccccc2Br)c1O,2,25*,23*,15,34*,31*,/,-1,101,95,97,100,82
Cc1cccc(N2CCC(N=CN(C)C)=N2)c1,10,99,104,16,102,103,/,/,/,/,/,/,/
CCN(CC)c1ccc(NC(=O)c2cccc(F)c2)c(C)c1,3,40*,36,25,45*,53*,/,i,103,99,102,101,109
COC(=O)c1sc(-c2ccc(Cl)cc2)cc1N,3,?,100,/,104,101,/,/,/,/,/,/,/
Cc1cccc(NC(=O)CCN2CCOCC2)c1,18,97,97,8,101,101,/,/,/,/,/,/,/

# Source: PubChem (NMMLSC)
